From the supplement of paper PMC10646978
± gives the standard deviation.

Key:
Conditions in all cases: modulator concentration 10 µM
[1] = system: RAW-Dual (murine macrophage reporter line); assay: NF-kB reporter (SEAP) activity fold change vs agonist alone; higher = enhanced NF-kB activity
Method in brief: (§1)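 RAW-Dual murine macrophage reporter cells were plated at 50 000 per well in 384-well plates, pin-transferred compound to 10 μM final, and pre-incubated for 1 hour at 37 °C before a PRR agonist was added and the cells incubated overnight. NF-κB activity was read from supernatant SEAP with QUANTI-Blue at 620 nm absorbance, and IRF activity from Lucia luciferase with QUANTI-Luc by luminescence. Each signal was expressed as fold change by dividing by the mean agonist-only control on the same plate. Two replicate plates were averaged, with errors obtained by propagation.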

[2] = system: RAW-Dual (murine macrophage reporter line); assay: IRF reporter (Lucia luciferase) activity fold change vs agonist alone; higher = enhanced IRF activity
Method in brief: as §1

[3] = system: RAW-Dual (murine macrophage reporter line); assay: viability score (confluency relative to resting cells, overnight) (fraction); higher = more viable, active = viable (0.7 or more)
Method in brief: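 Compound was added at a final 10 μM to RAW-Dual macrophages in 384-well plates and left overnight. Confluency was imaged with IncuCyte, and two masks were generated in IncuCyte software over all imaged wells. Each viability score is confluency relative to resting cells, and a compound met the cutoff only when both masks were above 70% of resting cells.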

[4] = agonist: CpG ODN 1826 0.5 ug/mL

| Structure (SMILES) | NF-kB reporter [1, 4] | NF-kB reporter ([1]; agonist: LPS 0.1 ug/mL) | NF-kB reporter ([1]; agonist: MPLA […]) | IRF reporter ([2]; agonist: 3'3'-cGAMP 10 ug/mL) | IRF reporter ([2]; agonist: LPS 0.1 ug/mL) | IRF reporter ([2]; agonist: MPLA […]) | viability score [3] |
| --- | --- | --- | --- | --- | --- | --- | --- |
| CCN(CC)CCNc1ccc(CO)c2sc3ccccc3c(=O)c12 [Prestw-355] | 0.178 ± 0.01 | 0.705 ± 0.065 | 1.09 ± 0.14 | 0.408 ± 0.024 | 0.964 ± 0.13 | 1.97 ± 0.17 | 0.907 (active) |
| CC1CCN(C2CC(=O)N(c3ccc(S(=O)(=O)N4CCOCC4)cc3)C2=O)CC1 (stereo unspecified) | 0.986 ± 0.082 | 1.02 ± 0.065 | 0.843 ± 0.05 | 1.02 ± 0.025 | 1.33 ± 0.096 | 0.995 ± 0.23 | 1 (active) |
| CCN(CC)c1ccc(C=NNC(=O)c2ccccc2C)c(O)c1 | 2.52 ± 0.2 | 1.41 ± 0.092 | 3.2 ± 0.13 | 0.442 ± 0.032 | 0.974 ± 0.11 | 0.721 ± 0.15 | 0.444 (inactive) |
| Cc1cccc(C)c1OCC(=O)N[C@@H](Cc1ccccc1)[C@@H](O)C[C@H](Cc1ccccc1)NC(=O)[C@H](C(C)C)N1CCCNC1=O | 0.665 ± 0.082 | 0.889 ± 0.058 | 1.24 ± 0.12 | 0.67 ± 0.04 | 1.2 ± 0.071 | 1.37 ± 0.12 | 1.02 (active) |
| COc1ccc(C=C2C(=O)N(c3ccc(C(=O)O)cc3)N=C2C)cc1 | 0.794 ± 0.082 | 0.977 ± 0.072 | 1.02 ± 0.092 | 0.934 ± 0.052 | 1.22 ± 0.099 | 1.21 ± 0.17 | 1.01 (active) |
| COc1ccc(S(=O)(=O)N(CC(=O)Nc2ccccc2Br)c2ccc(C)cc2)cc1OC | 0.735 ± 0.067 | 0.773 ± 0.076 | 0.864 ± 0.041 | 0.858 ± 0.086 | 1.04 ± 0.11 | 1.1 ± 0.17 | 1 (active) |
| Cc1ccc(F)c(NC(=O)Nc2ccc(-c3cccc4[nH]nc(N)c34)cc2)c1 | 0.692 ± 0.1 | 0.758 ± 0.2 | 1.59 ± 0.16 | 0.102 ± 0.0067 | 1.04 ± 0.22 | 1.19 ± 0.38 | 0.829 (active) |
| CCC(C)NC(=O)C(=O)Nc1cccc(C(F)(F)F)c1 (stereo unspecified) | 0.89 ± 0.093 | 1.05 ± 0.073 | 0.87 ± 0.052 | 1.04 ± 0.058 | 1.16 ± 0.18 | 0.959 ± 0.14 | 1.02 (active) |
| COC(=O)c1cccc(Nc2nc(C=Cc3ccccc3)nc3ccccc23)c1 | 1.3 ± 0.12 | 1.28 ± 0.1 | 5.46 ± 0.19 | 0.658 ± 0.023 | 0.945 ± 0.14 | 5.98 ± 0.47 | 0.851 (active) |
| CCOc1ccc(C=C2SC(=S)N(C)C2=O)cc1 | 0.96 ± 0.075 | 1.01 ± 0.072 | 0.905 ± 0.073 | 0.962 ± 0.049 | 1.39 ± 0.15 | 1.3 ± 0.23 | 1.01 (active) |
| S=C(NCCN1CCCCC1)NCc1ccccc1 | 0.962 ± 0.14 | 1 ± 0.055 | 0.99 ± 0.12 | 1.01 ± 0.035 | 1.33 ± 0.14 | 1.22 ± 0.12 | 1.01 (active) |
| CC(=O)Nc1cc2nc3ccccc3nc2cc1NC(C)=O | 0.964 ± 0.11 | 1.05 ± 0.11 | 0.955 ± 0.041 | 1.09 ± 0.28 | 1.05 ± 0.092 | 0.988 ± 0.3 | 1 (active) |
| O=C(O)CCCCCN1C(=O)C(=Cc2cn(-c3ccccc3)nc2-c2cccs2)SC1=S | 1.02 ± 0.063 | 1.12 ± 0.12 | 1.01 ± 0.059 | 1.03 ± 0.038 | 1.27 ± 0.082 | 1.06 ± 0.11 | 1 (active) |
| CCOC(=O)C1CCCN(S(=O)(=O)Cc2ccccc2)C1 (stereo unspecified) | 0.766 ± 0.067 | 0.879 ± 0.043 | 1.02 ± 0.089 | 0.814 ± 0.04 | 1.42 ± 0.096 | 1.53 ± 0.14 | 1.01 (active) |
| O=C(c1ccc(C(F)(F)F)nc1)N1CC(n2cc(C3CC3)nn2)C1 | 0.889 ± 0.073 | 0.931 ± 0.095 | 1.13 ± 0.082 | 1.01 ± 0.071 | 1.06 ± 0.15 | 1.08 ± 0.29 | 0.942 (active) |
| Cc1cc2ncc3c(n2n1)CCN(C(=O)c1cnoc1C)C3 | 0.857 ± 0.037 | 0.964 ± 0.077 | 1.02 ± 0.055 | 0.972 ± 0.045 | 1.11 ± 0.25 | 1.21 ± 0.43 | 0.896 (active) |
| COc1ccc(N(CC(=O)Nc2ccc3ccccc3c2)S(C)(=O)=O)cc1OC | 0.921 ± 0.074 | 1.06 ± 0.06 | 0.883 ± 0.054 | 0.907 ± 0.025 | 1.43 ± 0.18 | 1.06 ± 0.14 | 1.01 (active) |
| Cc1ccccc1-c1noc(-c2cc3ccccc3oc2=O)n1 | 0.911 ± 0.25 | 0.936 ± 0.077 | 0.917 ± 0.07 | 1 ± 0.027 | 1.08 ± 0.11 | 1.21 ± 0.12 | 0.996 (active) |
| Cc1cc(=O)n2c(-c3cccc(NC(=O)C4CCCO4)c3)csc2n1 (stereo unspecified) | 1.25 ± 0.072 | 1.04 ± 0.089 | 1.01 ± 0.037 | 0.973 ± 0.093 | 1.04 ± 0.11 | 0.936 ± 0.18 | 0.999 (active) |
| N#Cc1c(NC(NC(=O)c2cccs2)C(Cl)(Cl)Cl)sc2c1CCCC2 (stereo unspecified) | 0.669 ± 0.038 | 1.13 ± 0.076 | 0.878 ± 0.1 | 0.66 ± 0.022 | 0.694 ± 0.086 | 0.69 ± 0.073 | 0.986 (active) |
| O=S(=O)(Nc1cccc2cccnc12)c1ccccc1 | 0.961 ± 0.13 | 0.597 ± 0.097 | 0.659 ± 0.053 | 1.04 ± 0.081 | 5.63 ± 1 | 1.32 ± 0.29 | 0.745 (active) |
| C#Cc1cccc(Nc2ncnc3cc(OCCOC)c(OCCOC)cc23)c1 | 0.819 ± 0.051 | 1.1 ± 0.092 | 0.945 ± 0.05 | 0.948 ± 0.055 | 1.05 ± 0.16 | 1.13 ± 0.3 | 0.993 (active) |
| Cl.NC1=NCC2c3ccccc3Cc3ccccc3N12 (stereo unspecified) | 1.03 ± 0.077 | 1.09 ± 0.056 | 1.06 ± 0.077 | 0.898 ± 0.068 | 0.982 ± 0.051 | 0.822 ± 0.11 | 1 (active) |
| O=C(NCC1CCCO1)c1[nH]nnc1-c1ccc(F)cc1 (stereo unspecified) | 1.15 ± 0.16 | 0.996 ± 0.075 | 1.01 ± 0.05 | 0.999 ± 0.038 | 1.03 ± 0.048 | 1.1 ± 0.12 | 1 (active) |
| Cc1cc(Nc2cc(CN3CCOCC3)c3nc(C)c(Cc4ccc(Cl)cc4F)n3n2)[nH]n1 | 2.15 ± 0.29 | 1.46 ± 0.39 | 1.59 ± 0.13 | 0.291 ± 0.025 | 0.884 ± 0.16 | 2.72 ± 0.31 | 0.0653 (inactive) |
| CN(C(=NS(=O)(=O)c1ccccc1)c1ccccc1)c1ccc(O)cc1 | 1.05 ± 0.19 | 1.39 ± 0.11 | 1.16 ± 0.096 | 0.968 ± 0.063 | 1.2 ± 0.26 | 1.24 ± 0.2 | 1.01 (active) |
| CC(=NNC(N)=S)C1=CC(C)(C)CCC1 | 0.744 ± 0.061 | 0.985 ± 0.062 | 1.06 ± 0.13 | 0.462 ± 0.012 | 1.17 ± 0.19 | 0.978 ± 0.2 | 1.01 (active) |
| Cc1cc(C(=O)N2CCC(Oc3cccc4cccnc34)CC2)c(C)o1 | 1.1 ± 0.073 | 1.1 ± 0.12 | 0.81 ± 0.066 | 1.02 ± 0.092 | 1.07 ± 0.15 | 1.07 ± 0.23 | 1.01 (active) |
